We go through 40 compounds from PubChem BioAssay (Tox21).

Where “and” joins values, the source holds several entries; their conditions need not be identical. Equal entries are not always repeated. Records with an inconclusive call do not appear. Entries that show only a call come without a potency. Some compounds were tested as several samples or in several runs, with calls that do not always agree. Calls of active or inactive are those of the source. Calls come from the whole dose curve; as a rule, active = well fitted activation curve with a large enough effect in the repeat runs; inconclusive = weak or mixed curves, or effect the other way; inactive = no such curve, though single readings can be large or run the other way.
Potency is the fitted concentration of half-maximal effect.

The assay is described as follows: qHTS assay to identify small molecule agonists of the estrogen related receptor signaling pathway with the pleiotropic PPARgamma coactivator (PGC) from Tox21 10K library (AID 1224842). Note: nearly all actives have a fitted effect of over 15% in size. The settings on record: PGC/ERR reporter cell line, luciferase ONE-Glo, 18 h; series mostly up to 92.4 µM. An excerpt: National Center for Advancing Translational Sciences [NCATS] NIH Chemical Genomics Center [NCGC] U.S. Environmental Protection Agency [EPA] National Institutes of Environmental Health Sciences [NIEHS] National Toxicology Program [NTP] Assay overview: Estrogen related receptors (ERRs), the first orphan nuclear receptors discovered, play an important role in the control of cellular energy metabolism. ERRs are required for high-energy production in response to the environmental challenges. The pleiotropic PPARgamma coactivator (PGC) is a major partner of ERR and a key regulator in energy homeostasis. Together they have been implicated in the etiology of metabolic disorders such as Type 2 diabetes and metabolic syndrome. ERR-alpha was also identified as an adverse marker for breast cancer progression; ERR-alpha-positive tumors have a poor prognosis. To screen and to identify environmental compounds that perturb the PGC/ERR signaling pathways could provide valuable information for potential therapeutic or preventive measures in the treatment of metabolic disease. For identifying PGC/ERR agonists, PGC/ERR cell line (provided by NTP) has been used to screen Tox21 10K library.
Assay Protocol Summary: The PGC/ERR cells were dispensed at 2,000 cells/5 ul/well in 1536-well white plates using a Multidrop dispenser. After the assay plates were incubated at a 37 C/5% CO2 incubator for 6 hours, 23 nL of compounds dissolved in DMSO, positive and negative controls or DMSO only was transferred to the assay plate by a pin tool. The plates were incubated at 37 C for 18 hours. 4 ul/well of One-Glo reagent was added into the assay plates using a Flying Reagent Dispenser. After 30-minute incubation at room temperature, the luminescence intensity in the plates was measured using a ViewLux plate reader.
(In general: Quantitative high-throughput screening tests each substance at several concentrations.)
With `CCCCOC(=O)COC(=O)c1ccccc1C(=O)OCCCC`, the Potency entry is “inactive”. Regarding `CC(C)=CC1C(C(=O)OCc2cccc(Oc3ccccc3)c2)C1(C)C` (stereo not given), the Potency result was “inactive”. Next, `O=C1Nc2ccc(Cl)cc2C(c2ccccc2)=NC1O` (stereo not given): “inactive”. As for `Nc1ccc([N+](=O)[O-])cc1N`, the Potency result is “inactive”.

Regarding `CC(C)Nc1nc(Cl)nc(NC(C)C)n1`, the Potency result was “inactive”.

Consider `C=CC(=O)OCC(CC)(COC(=O)C=C)COC(=O)C=C`, for which the Potency result was “inactive”. For the compound `CCOP(=S)(OCC)OP(=S)(OCC)OCC`, the Potency result is “inactive”. On to `CCNCC`, for which the Potency result was “inactive”.

On to `Clc1cccc(Cl)c1`, for which the Potency result is “inactive”. Next, `N#CCCCCC#N`: “inactive”; `OC(c1ccc(Cl)cc1)(c1cncnc1)c1ccccc1Cl` (stereo not given): “inactive”; `O=[N+]([O-])/N=C1\NCCN1Cc1ccc(Cl)nc1`: “inactive”. Next, `c1ccc2c(c1)Nc1ccccc1S2`: “inactive”; `CC(C)(O)C(=O)Nc1ccc([N+](=O)[O-])c(C(F)(F)F)c1`: “inactive”. With `CNC(=O)Oc1cccc2c1OC(C)(C)C2`, the Potency entry was “inactive”. For the compound `O=[N+]([O-])c1ccc(Nc2ccccc2)cc1`, the Potency result was “inactive”. For `CSc1nc(NC(C)C)nc(NC(C)C)n1`, the Potency result is “inactive”. Next, `CCOP(=O)(OCC)OCC`: “inactive”. `CC(C)Nc1ccc(Nc2ccccc2)cc1`: the Potency result is “inactive and 19.3 µM (active)”.

For the compound `CN(C)P(=O)(N(C)C)N(C)C`, the Potency result was “inactive”. In the case of `CC(C)=CC1C(C(=O)OCN2C(=O)C3=C(CCCC3)C2=O)C1(C)C` (stereo not given), the Potency result is “inactive”. Next, `N#CC(c1ccccc1)c1ccccc1`: “inactive”. Take `Cn1c(-c2ccccc2)cc(-c2ccccc2)[n+]1C`: the Potency result was “inactive”. In the case of `ClCC(Cl)CCl`, the Potency result is “inactive”. For the compound `CC(C)(c1ccc(OCC2CO2)cc1)c1ccc(OCC2CO2)cc1` (stereo not given), the Potency entry was “inactive”. Next, `O=S(=O)(O)C(F)(F)C(F)(F)C(F)(F)C(F)(F)C(F)(F)C(F)(F)C(F)(F)C(F)(F)F`: “inactive”; `O=C1CCCO1`: “inactive”; `NC(=O)CN1CCCC1=O`: “inactive”. For the compound `Cc1cc(Cl)ccc1N=CN(C)C`, the Potency entry is “inactive”. Next, `O=C1C(Cl)=C(Cl)C(=O)c2ccccc21`: “inactive”; `N#Cc1cccnc1`: “inactive”. Next, `Clc1ccc(C(Cl)(Cl)Cl)cc1`: “inactive”. In the case of `CC1=C(C(=O)Nc2ccccc2)SCCO1`, the Potency entry is “inactive”. For the compound `CC(C)(c1ccccc1)c1ccc(O)c(C(C)(C)c2ccccc2)c1`, the Potency result is “inactive”. Next, `COc1ccc(C=O)cc1OC`: “inactive”. On to `O=[N+]([O-])c1ccc(Cl)c([N+](=O)[O-])c1`, for which the Potency result was “inactive”. Next, `O=P(OCCCl)(OCCCl)OCCCl`: “inactive”.

Regarding `S=c1[nH]c2ccccc2[nH]1`, the Potency result was “inactive”. Next, `Brc1ccc(Br)cc1`: “inactive”; `CN(C)c1ccccc1`: “inactive”.
